For assay [1], the system named is Zika virus NS2B-NS3 protease (linked construct). The assay can be described thus: Primary screen NINDS Rhodamine qHTS for Zika virus inhibitors (AID 1347160). Note: nearly all actives have a fitted effect of over 55% in size. In a few lines: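 Rhodamine110-peptide cleavage (1.5 µM substrate) by 25 nM linked NS2B-NS3 enzyme at pH 8.0 (Tris, Tween 20), after 15 min RT preincubation with compounds; 15-min fluorescence change normalized to controls and Hill-fitted.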
For orientation: Quantitative high-throughput screening tests each substance at several concentrations.

For assay [2], the target named is Calcium and integrin-binding protein 1 (Homo sapiens) (UniProt Q99828). The assay can be described thus: Primary qHTS for Identification of Calcium Integrin Binding Protein 1 (CIB1) Competitor (AID 1508620).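 Note: GST tagged CIB1 binding a fluorescein labelled alphaIIb integrin peptide tracer; top concentration of the series differs between compounds; % is set by controls: 0 for no effect and ±100 for the full control effect.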 The procedure, abridged:
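Fluorescence polarization competition: CIB1-GST (1 uM final) preincubated with compound 15 min at room temperature, then FITC-labeled alphaIIb peptide (100 nM final) added for another 15 min. Polarization read at Ex 480/Em 540.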

The nature of assay [3]: Primary qHTS for inhibitors of nuclear receptor binding SET domain protein 2 (NSD2) in an isogenic RCH-ACV NSD2 p.E1099K mutant (9B) (AID 1645876). Note: nearly all actives have a fitted effect of over 70% in size. Note: potency is the fitted concentration of half-maximal effect.
The target in assay [4] is Glutathione peroxidase 1 (Homo sapiens) (UniProt P07203). The assay can be described thus: Primary qHTS Assay for Inhibitors of Recombinant Selenoprotein Glutathione Peroxidase 1 (GPX1) (AID 1845191). Note: % is set by controls: 0 for no effect and ±100 for the full control effect; nearly all actives have a fitted effect of over 65% in size. The procedure, abridged:
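GPX1 10 nM, GR 100 nM, GSH 1 mM, NADPH 0.5 mM, CHP 0.5 mM (final). 30-min cpd preincubation, RT. Ex340/Em450 read t=0, t=15 min.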

For assay [5], the target named is Phospholipid hydroperoxide glutathione peroxidase GPX4 (Homo sapiens) (UniProt P36969). The assay can be described thus: Primary qHTS Assay for Inhibitors of Recombinant Selenoprotein Glutathione Peroxidase 4 (GPX4) (AID 1845192). Note: % is set by controls: 0 for no effect and ±100 for the full control effect; nearly all actives have a fitted effect of over 65% in size. The procedure, abridged: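 qHTS, GR-coupled: GPX4 200 nM + cpd 30 min RT → GSH 1 mM, NADPH 0.5 mM, GR 100 nM → CHP 0.5 mM start; fluor 340/450 at t0 and t15 min; no-enzyme wells as control.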
Phospholipid hydroperoxide glutathione peroxidase GPX4 (Homo sapiens), sequence (P36969 whole entry, looked up): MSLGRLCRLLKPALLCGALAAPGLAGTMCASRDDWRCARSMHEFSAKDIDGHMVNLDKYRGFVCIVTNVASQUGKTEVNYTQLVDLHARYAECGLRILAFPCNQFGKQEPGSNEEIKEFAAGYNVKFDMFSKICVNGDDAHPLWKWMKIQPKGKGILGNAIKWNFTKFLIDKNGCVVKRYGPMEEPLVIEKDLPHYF

Assay [6] concerns the target Luciferin 4-monooxygenase (Photinus pyralis) (UniProt P08659). The assay can be described thus: Primary firefly luciferase (FLuc) qHTS assay for identification of artifact compounds. (AID 1845220). Note: nearly all actives have a fitted effect of over 60% in size. The conditions noted are these: outcome: dose series up to 54.1 µM unless noted. The procedure, abridged:
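Reaction readout was CCD-imaged luminescence, taken 5 min after adding 10 nM purified firefly enzyme to compound-treated wells holding 10 uM luciferin and ATP in pH 7.6 buffer.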

A short description of assay [7]: Primary fluorescence-based thiol-reactive (MSTI) qHTS assay for identification of artifact compounds. (AID 1845221). Note: nearly all actives have a fitted effect of over 65% in size. Note: potency is the fitted concentration of half-maximal effect. The procedure, abridged: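 In PBS pH 7.4 with 2% DMSO, each compound met 4 uM MSTI for one hour at ambient temperature, shielded from light, before fluorescence detection.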
Assay [8] deals with Nanoluciferase (engineered Oplophorus gracilirostris luciferase). The assay can be described thus: Primary Nanoluciferase (NLuc) qHTS assay for identification of artifact compounds. (AID 1845222).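 Note: NLuc secreted into diluted conditioned medium of S16 cells.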 In a few lines:
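Concentration-response data were obtained by luminescence after 5 min with Nano-Glo substrate at 1:100. The enzyme was diluted S16 NLuc-expressing cell medium, preincubated with compound for 15 min at RT. Curves were fitted with a 4-parameter Hill model.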

The test system of the next assay is CRL-7250. The assay can be described thus: Cytotoxic Profiling of Annotated Libraries Using Quantitative High-Throughput Screening (AID 1296008). For max response: % is set by controls: 0 for no effect and ±100 for the full control effect. Note: nearly all actives have a fitted effect of over 60% in size. Note: potency is the fitted concentration of half-maximal effect. The conditions noted are these: Five cell lines viability, CellTiter-Glo ATP luminescence, 48-72 h; max response: hits give low values. In a few lines:
(§1)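 Compounds were pin-transferred onto cells and incubated 48 or 72 hr at 37 degree Celsius, 95% humidity. CellTiter-Glo was added, plates sat 10 min at room temperature, then ATP-coupled luminescence was imaged as the viability read-out.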
On the technique in general: In ATP-based viability assays light output follows the ATP content of the culture.

A further assay deals with HEK293. Described as above. The following applies: Five cell lines viability, CellTiter-Glo ATP luminescence, 48-72 h; max response: hits give low values. The procedure, abridged:
as §1

For another assay, the system named is HaCat. The description is as above. The conditions noted are these: Five cell lines viability, CellTiter-Glo ATP luminescence, 48-72 h; max response: hits give low values. In a few lines:
as §1

The subject of another assay is C33A. The assay can be described thus: Primary qHTS to identify gynecologic anti-cancer compounds using libraries of approved drugs and bioactive compounds (AID 1345084). Note: nearly all actives have a fitted effect of over 55% in size. Note: potency is the fitted concentration of half-maximal effect. The conditions noted are these: Gynecologic cancer cell panel viability, ATPlite luminescence, 48 h; series mostly up to 57.5 µM. The procedure, abridged:
(§2)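 Five-concentration response, 48 h; readout is ATP-driven luciferase luminescence.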

The subject of a further assay is CASKI. The description is as above. The conditions noted are these: Gynecologic cancer cell panel viability, ATPlite luminescence, 48 h; series mostly up to 57.5 µM. The procedure, abridged:
as §2

A further assay deals with Es-2. The assay is described as above. The following applies: Gynecologic cancer cell panel viability, ATPlite luminescence, 48 h; series mostly up to 57.5 µM. In a few lines: as §2
For another assay, the system named is Hek293T. Described as above. The conditions noted are these: Gynecologic cancer cell panel viability, ATPlite luminescence, 48 h, control line for the selectivity index; series mostly up to 57.5 µM. The procedure, abridged: as §2
Another assay concerns OV90. Described as above. The conditions noted are these: Gynecologic cancer cell panel viability, ATPlite luminescence, 48 h; series mostly up to 57.5 µM. The procedure, abridged:
as §2

In another assay the test system is PA-1. Described as above. The conditions noted are these: Gynecologic cancer cell panel viability, ATPlite luminescence, 48 h; series mostly up to 57.5 µM. In a few lines: as §2
For the next assay, the system named is Tov-21-G. The assay is described as above. The following applies: Gynecologic cancer cell panel viability, ATPlite luminescence, 48 h; series mostly up to 57.5 µM. In a few lines:
as §2

A further assay concerns Tov112D. The assay is described as above. The conditions noted are these: Gynecologic cancer cell panel viability, ATPlite luminescence, 48 h; series mostly up to 57.5 µM. In a few lines:
as §2

Another assay deals with NIH3T3. The assay can be described thus: Cytotoxic Profiling of Annotated Libraries Using Quantitative High-Throughput Screening (AID 1296008). For max response: % is set by controls: 0 for no effect and ±100 for the full control effect. Note: nearly all actives have a fitted effect of over 60% in size. Note: potency is the fitted concentration of half-maximal effect. The conditions noted are these: Five cell lines viability, CellTiter-Glo ATP luminescence, 48-72 h; max response: hits give low values. The procedure, abridged:
as §1

Structures are written as SMILES. Values without a mark were called inactive. Results filed as inconclusive are left out. The source made the active and inactive calls. Calls come from the whole dose curve; as a rule, active = well fitted curve in the direction sought with a large enough effect; inconclusive = small, poorly fitted or top-dose-only effect, or another doubt; inactive = no such curve, though single readings can be large; an effect the other way counts as inactive or inconclusive.

Calcium and integrin-binding protein 1 (Homo sapiens), sequence (Q99828 whole entry, looked up): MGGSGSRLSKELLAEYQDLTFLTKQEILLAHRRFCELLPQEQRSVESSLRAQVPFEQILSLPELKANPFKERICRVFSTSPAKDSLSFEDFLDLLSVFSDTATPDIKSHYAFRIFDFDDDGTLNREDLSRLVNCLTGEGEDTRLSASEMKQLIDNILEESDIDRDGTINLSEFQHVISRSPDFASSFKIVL
Glutathione peroxidase 1 (Homo sapiens), sequence (P07203 whole entry, looked up): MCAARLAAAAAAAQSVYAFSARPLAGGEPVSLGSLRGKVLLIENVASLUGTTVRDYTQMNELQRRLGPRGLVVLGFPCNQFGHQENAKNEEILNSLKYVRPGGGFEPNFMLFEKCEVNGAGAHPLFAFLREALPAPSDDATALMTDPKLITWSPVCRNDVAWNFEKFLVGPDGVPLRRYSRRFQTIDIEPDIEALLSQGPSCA

In the case of `CC1=C[C@H]2O[C@@H]3[C@H](O)[C@@H](O)[C@](C)([C@@]2(CO)C[C@@H]1O)[C@]31CO1`, the Potency entry in assay [1], in assay [2], in assay [4], in assay [5], in assay [7] and in [8] was “inactive” in each case. Further, the Potency in assay [3] is 0.728 µM (active); with CRL-7250 it was 5.8 µM (active); in the assay on HEK293, 1.3 µM (active); in the assay on HaCat, 7.31 µM (active); with C33A it was 10 µM (active); with CASKI it was 11.2 µM (active). The Potency in the assay on Es-2 is 10 µM (active); in the assay with Hek293T, 2.82 µM (active); in the assay on OV90, 8.91 µM (active); with PA-1 it was 3.98 µM (active); with Tov-21-G it was 10 µM (active). In addition, in assay [6], the result was inactive.

For `O=C(OC[C@H]1O[C@@H](Oc2ccc(O)cc2CO)[C@H](O)[C@@H](O)[C@@H]1O)c1ccccc1`, the Potency result (in assay [2]; in assay [3]; in [4]; in [5]; in [8]; in the assay with C33A) was “inactive” throughout. Also, the Potency entry with CASKI, with Es-2, in the assay on Hek293T, in the assay with OV90, in the assay with PA-1 and in the assay with Tov-21-G was “inactive” in each case. Besides, the Potency result in the assay on Tov112D is “inactive”. In assay [6], the compound was called inactive. The Potency in [7] was 3.67 µM (active). Moreover, the max response in the assay with CRL-7250 was 2.78%; in the assay on HEK293, 0.485%; in the assay with HaCat, -28.3%.

For `CNc1ccc2oc(C[C@H]3O[C@@]4(CC[C@H]3C)O[C@H](C(C)C(=O)c3ccc[nH]3)[C@H](C)C[C@H]4C)nc2c1C(=O)O` (stereo not given in full), the Potency result in assay [1], in assay [2], in [5] and in [8] was “inactive” throughout. The Potency in assay [3] was 16.3 µM (active); in [7], 2.38 µM (active); with CRL-7250 it was 5.8 µM (active); in the assay with HEK293 it was 1.3 µM (active); with HaCat, 7.31 µM (active); in the assay on NIH3T3 it was 3.66 µM (active). The Potency in the assay on C33A was 11.2 µM (active); in the assay with Es-2, 10 µM (active); in the assay with Hek293T, 8.91 µM (active); in the assay with OV90, 12.6 µM (active); in the assay with PA-1, 4.47 µM (active); with Tov-21-G it was 11.2 µM (active). In addition, the compound was classed as inactive in assay [6].

Take `C[C@H](CCC(=O)O)C[C@H](C)C[C@H](C)C(=O)/C=C(\O)[C@H](C)C[C@H](C)C/C=C/[C@@H](C)[C@@H](O)[C@@H](C)[C@@H](O)C[C@@H]1CC[C@@](C)([C@H]2CC[C@@](C)([C@@H](C)O)O2)O1`: the Potency result in assay [1], in assay [2], in assay [4], in assay [5], in assay [7] and in assay [8] was “inactive” throughout. Also, the Potency result in the assay on C33A, with CASKI, in the assay with Es-2, with Hek293T, with PA-1 and in the assay with Tov112D was “inactive” each time. Besides, the Potency in assay [3] was 7.09 µM (active); with CRL-7250 it was 3.17 µM (active); in the assay on HEK293 it was 5.02 µM (active). Also, in assay [6], the result was inactive. In addition, the max response in the assay on HaCat was -1.41%.
